The values that follow come from PubChem BioAssay (EPA / NIEHS).

Several values for one entry are separate records, joined by “and”; a condition that tells them apart may be missing. Equal entries are not always repeated. Activity calls are given as the source filed them. Rule for the calls: active = hit-call score of the fitted dose curve at least 0.9, where 1 is the maximum; inactive = score below 0.9.

A short description of this experiment: BSK_3C_TissueFactor: BioMAP Diversity Plus: 3C Assay for Tissue Factor Biomarker Activity (AID 2282997). The conditions noted are these: BioMAP 3C HUVEC, tissue factor biomarker readout; actives raise or lower the signal. The method, then: BSK_3C is a cell-based, multiplexed-readout assay that uses umbilical vein endothelium, a human vascular primary cell, with measurements taken at 24 hours after chemical dosing in a 96-well plate.BSK_3C_TissueFactor is an assay component measured in the BSK_3C assay. It measures Tissue Factor antibody related to regulation of gene expression using ELISA technology.Data from the assay component BSK_3C_TissueFactor was analyzed into 1 assay endpoint. This assay endpoint, BSK_3C_TissueFactor, was analyzed with bidirectional fitting relative to DMSO as the negative control and baseline of activity. Using a type of binding reporter, gain or loss-of-signal activity can be used to understand changes in the signaling as they relate to the gene F3. Furthermore, this assay endpoint can be referred to as a primary readout, because this assay has produced multiple assay endpoints where this one serves a signaling function. To generalize the intended target to other relatable targets, this assay endpoint is annotated to the cytokine intended target family, where the subfamily is coagulation factor.
The levels of cell surface (or secreted, indicated by the prefix "s") biomarker endpoints were measured by ELISA. Overt cytotoxicity to cells in confluent adherent cultures (all systems other than the BT system) was assessed by measuring total protein levels using sulforhodamine B (SRB) staining in parallel cultures at the time of biomarker measurements, indicated as SRB endpoints. For proliferation assays for adherent cell types, individual cell types are cultured at sub-confluence and relative cell numbers quantified by SRB staining at time points optimized for each system (48 h: 3C and CASM3C systems; 72 h: BT and HDF3CGF systems; 96 h: SAg system). SRB was performed by staining cells with 0.1% SRB after fixation with 10% TCA and reading wells at 560 nm.Viability and proliferation of PBMC (T cells) was quantified by Alamar Blue reduction for the SAg and BT systems. For PBMC viability (referred to as PBMC Cytotoxicity within the assay endpoint names), cells were plated (75,000/well in a 96-well plate) and then chemical samples added for 1 h before addition of activators, SEB and TSST-1 (20 ng/mL final concentration each). Cells were incubated for 90 h. Then, Alamar Blue (20 uL/well) (Invitrogen, Cat DAL1100) was added for 6 h, and the plates were read with a fluorescence microplate reader at 546/580 nm (excitation/emission). For PBMC proliferation, cells were plated and activated as above but incubated for only 16 h prior to addition of Alamar Blue. Plates were read after 6 h.
Take `O=C(c1ccc(O)cc1O)c1ccc(O)cc1O`: the concentration at half-maximal activity (AC50) was 29.2 µM (active).
As for `CCOC(=O)[C@H](C)Oc1ccc(Oc2nc3ccc(Cl)cc3o2)cc1`, the result was inactive.
Same read-out and setting: the result for `CN(C)C(=O)Nc1ccc(Cl)c(Cl)c1` reads “inactive”.
Same read-out and setting: the result for `S=C([S-])NCCNC(=S)[S-].[Mn+2]` reads “inactive”; that for `CCOC(=O)NCCOc1ccc(Oc2ccccc2)cc1`, “inactive”; that for `COC(=O)c1ccc(CNS(C)(=O)=O)cc1S(=O)(=O)NC(=O)Nc1nc(OC)cc(OC)n1`, “inactive”.
Take `CCCOC(=O)NCCCN(C)C`: the outcome was inactive.
Consider `C[C@]12CC[C@@H]3c4ccc(O)cc4C[C@@H](CCCCCCCCCS(=O)CCCC(F)(F)C(F)(F)F)[C@H]3[C@@H]1CC[C@@H]2O` (stereo not given in full), for which the result was inactive.
As to `CCCN(CCC)C(=O)SCC`, the outcome was inactive.
As to `c1ccc(Nc2ccccc2)cc1`, the result was inactive.
Consider `CCOC(=O)COc1cc(-n2ncc(C(F)(F)F)c(C)c2=O)c(F)cc1Cl`, for which the result was inactive.
Turning to `CC(C)(c1ccc(O)cc1)c1ccc(O)cc1`, the result was inactive.
Regarding `COc1nc(C)nc(NC(=O)NS(=O)(=O)c2ccccc2OCCCl)n1`, the result was inactive.
Consider `CCOC(=O)c1ccc(O)cc1`, for which the result was inactive.
Same read-out and setting: the result for `c1ccc2[nH]c(-c3cscn3)nc2c1` reads “inactive”; that for `CCN(Cc1c(F)cccc1Cl)c1c([N+](=O)[O-])cc(C(F)(F)F)cc1[N+](=O)[O-]`, “inactive”.
With `CCCCOC(=O)C(C)Oc1ccc(Oc2ccc(C(F)(F)F)cn2)cc1` (stereo not given), the outcome was inactive.
As for `CCCCCCC(C)OC(=O)COc1nc(F)c(Cl)c(N)c1Cl` (stereo not given), the AC50 is 34.4 µM (active).
In the case of `CCCCOCCOCCOCc1cc2c(cc1CCC)OCO2`, the result was inactive.
`COCCO`: the result was inactive.
With `CC(C)(C)[C@@H](O)[C@@H](Cc1ccc(Cl)cc1)n1cncn1`, the result was inactive.
Same read-out and setting: under `C[C@]12C[C@H](O)[C@H]3[C@@H](CCC4=CC(=O)CC[C@@]43C)[C@@H]1CC[C@@H]2C(=O)CO` stands “inactive”; under `CCOC(=O)C(C)Oc1ccc(Oc2cnc3cc(Cl)ccc3n2)cc1` (stereo not given), “inactive”; under `COc1c(Cl)ccc(Cl)c1C(=O)O`, “inactive”.
Still for that read-out and setting: the result for `CCC(O)=C1C(=O)CC(C(=O)O)CC1=O` (stereo not given) reads “inactive”; that for `O=C(O)c1ccccc1`, “inactive”; that for `O=C(c1ccccc1)C1CCCCC1`, “inactive”.
Regarding `CCCN(CCC)c1c([N+](=O)[O-])cc(C(F)(F)F)c(N)c1[N+](=O)[O-]`, the half-maximal activity concentration (AC50) is 36.5 µM (active).
In the case of `N[C@@H](Cc1cc(I)c(Oc2ccc(O)c(I)c2)c(I)c1)C(=O)O`, the result was inactive.
Regarding `CCC(C)OC(=O)N1CCCCC1CCO` (stereo not given), the outcome was inactive.
The same measure, in the same setting: the result for `CCCOC(=O)c1ccc(C(=O)OCCC)nc1` reads “inactive”.
Still for that read-out and setting: under `CCCCC(CC)COC(=O)c1ccccc1C(=O)O` (stereo not given) stands “inactive”; under `CCNc1nc(N)nc(Cl)n1`, “inactive”; under `CC1(C)C(C=C(Cl)Cl)C1C(=O)OCc1cccc(Oc2ccccc2)c1` (stereo not given), “inactive”.
On the same count and under the same terms, under `CSC(=O)c1cccc2nnsc12` stands “inactive”.
For the molecule `CC(C)CCCCCCc1ccc(O)cc1`, the AC50 is 9.54 µM (active).
On the same count and under the same terms, under `N#CSCSc1nc2ccccc2s1` stands 3.33 µM (active) and 5.66 µM (active).
As to `Oc1ccc(C(c2ccc(O)cc2)C(Cl)(Cl)Cl)cc1`, the AC50 was 36.4 µM (active).
Regarding `OB(O)O`, the result was inactive.
With `CC(=O)[C@H]1CC[C@H]2[C@@H]3CCC4=CC(=O)CC[C@]4(C)[C@H]3CC[C@]12C`, the AC50 is 13.1 µM (active).
